Test results taken from publication PMC12136788.
In all, about 24,000 sequences were measured (“enrichment r”: median about 0.99, highest 2% from about 3.7 on). This excerpt belongs to a sample that is enriched for the highest values.

T1: UNK ZnF1-3 (human, UniProt Q9C0B0 31-174)
T1 sequence: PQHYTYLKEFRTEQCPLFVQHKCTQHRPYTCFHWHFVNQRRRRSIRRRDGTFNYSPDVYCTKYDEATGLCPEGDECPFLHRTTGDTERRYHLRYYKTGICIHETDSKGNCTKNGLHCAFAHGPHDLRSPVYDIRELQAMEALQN

B1: chr18:46858332:46858333:-_ENSG00000141627_ENST00000269445|hu_hu|FALSE|FALSE (ssRNA)
RNA: GGGAGUUCUACAGUCCGACGAUCCGACUGCUGAGGGAAAACAUGGGCCCCUGGAGGAGGUGGCUUUUCUUGUCUGAUAAAGUUAUAUAAUAAGGUCUUCACAAGUUUGCUGGUGUAUGGAAGACAUGGACCUCGCAUCAAAUACAACAGAGGAUUGAGCAUCA
B2: chr8:108054885:108054886:-_ENSMUSG00000013160_ENSMUST00000013304|mus_mus|FALSE|FALSE (ssRNA)
RNA: GGGAGUUCUACAGUCCGACGAUCUGAACGCUGGUGCAGUGUGCCUGUGAUUAGCAGGAUCACGUUGUCAAUCAUGUAGCUAUAAGUUAUGAAGUCCAGGAAGCUGGCGAGCGGCUCAUAAGCAUGGUUUCUCAUGUGGCGGAACAACAGAGGAUUGAGCAUCA
B3: chr1:35656432:35656433:-_ENSG00000116560_ENST00000357214|perfect_dup|motif|central (ssRNA)
RNA: GGGAGUUCUACAGUCCGACGAUCAGAUCUUCCGCGAUCAUCCACAAUUACAACAGCCCUUUCAAUAGGACCAAACUGGCGGAAGGCCUCUUCCAAAAGUUCGUUGGAAACAUAAGGAGAGAGAUUUCGAACAGACAGGGCUGCCAACAGAGGAUUGAGCAUCA
B4: 17381947_17386413_246_CDS_ENSMUSG00000041720_ENSMUST00000036161|mouse|control|control (ssRNA)
RNA: GGGAGUUCUACAGUCCGACGAUCGCAGAAGCUGAAGCUCUCUGCAACUGGGAGGUUACCUCUGCCUUUCCGAGCUGUGCUUUCUUCUACCCAAUACACUUUUGGAAGACCCCUGAGAAGUCGAAGAAGAUAAGGAACAACACACAACAGAGGAUUGAGCAUCA
B5: 235582851_235590549_671_CDS_ENSG00000116957_ENST00000366601|human|control|control (ssRNA)
RNA: GGGAGUUCUACAGUCCGACGAUCAUUAAGGACUUCCAGGUGUCUGAGCUGAUCAGCAAUGUGUAUCACUUCAUCCCAUGAUGACAACAGGUUUUUUGACAAAUCUACCUUUCUGAUAUUAGGACAUGCUUCAGCAACUCCUCCCAACAGAGGAUUGAGCAUCA
B6: chr5:74677807:74677808:-_ENSG00000113163_ENST00000380494|hu_mus|motif|central (ssRNA)
RNA: GGGAGUUCUACAGUCCGACGAUCACGGACACAUCGAUUGUUCAGAGGAGCACUAUCAUGAUCCACAGAAAAAUUACAAACGGUCCAAGUUUCAGGAUCAUUUUCAGUCAAGGCUGGGAUCUUUCGAAUAGCAGAAAGAUACAGCAACAGAGGAUUGAGCAUCA
B7: chr16:94690093:94690094:+_ENSMUSG00000040785_ENSMUST00000117648|mus_hu|mus_mus_mus_hu_True|68_78 (ssRNA)
RNA: GGGAGUUCUACAGUCCGACGAUCGGGCUGGGAUGACGGACACACAGCCUCGAUUCCGGUAAAAAAAAAAAAUAGCCGAUACUAAUUAAAAAGUGUUAAUGAUUUUUGAAAAUCAGAUUACAUCUAUAAAAGAUGAAAAGCAAACAACAGAGGAUUGAGCAUCA
B8: chr16:94690093:94690094:+_ENSMUSG00000040785_ENSMUST00000117648|mus_hu|mus_mus_mus_hu_True|18_78 (ssRNA)
RNA: GGGAGUUCUACAGUCCGACGAUCGGGCUGGGAUGACGGACACACAGCCUCGAUUCCGGUAAAAAAAAGUCUUAGUCGAUACUAAUUAAAAAGUGUUAAUGAUUUUUGAAAAUCAGAUGUAGAUUAAAAAAGAUGAAAAGCAAACAACAGAGGAUUGAGCAUCA
B9: chr16:94690093:94690094:+_ENSMUSG00000040785_ENSMUST00000117648|mus_hu|mus_mus_mus_hu_True|48_48 (ssRNA)
RNA: GGGAGUUCUACAGUCCGACGAUCGGGCUGGGAUGACGGACACACAGCCUCGAUUCCAGGGGGAAAAAGUCUUAGUCGAUACUAAUUUAAAAAGUAUAAUGAUUUUUGAAAAUCAGAUUACAUCUAUAAAAGAUGAAAAGCAAACAACAGAGGAUUGAGCAUCA
B10: chr16:94690093:94690094:+_ENSMUSG00000040785_ENSMUST00000117648|mus_hu|mus_mus_mus_hu_True|8_98 (ssRNA)
RNA: GGGAGUUCUACAGUCCGACGAUCGGGCUGGGAUGACAGCAGACAGCCCUCGAUUCCAGGGGGAAAAAGUCUUAGUCGAUACUAAUUAAAAAGUGUUAAUGAUUUUUGAAAAUCAGAUUACAUCUAUUUGAAUCAUAAAGCAAACAACAGAGGAUUGAGCAUCA
B11: chr16:94690093:94690094:+_ENSMUSG00000040785_ENSMUST00000117648|mus_hu|mus_mus_mus_hu_True|18_98 (ssRNA)
RNA: GGGAGUUCUACAGUCCGACGAUCGGGCUGGGAUGACAGCAGACAGCCCUCGAUUCCAGGGGGAAAAAGUCUUAGUCGAUACUAAUUAAAAAGUGUUAAUGAUUUUUGAAAAUCAGAUGUAGAUUAAAAAAGAUGAAAAGCAAACAACAGAGGAUUGAGCAUCA
B12: chr16:94690093:94690094:+_ENSMUSG00000040785_ENSMUST00000117648|mus_hu|mus_mus_mus_hu_True|1_68 (ssRNA)
RNA: GGGAGUUCUACAGUCCGACGAUCGGGCUGGGAUGACGGACACACAGCCUCGAUUCCAGGGGGAAAAAAAAAUAGCCGAUACUAAUUAAAAAGUGUUAAUGAUUUUUGAAAAUCAGAUUACAUCUAUAAAAGAUGAAAGCACUUCAACAGAGGAUUGAGCAUCA
B13: chr16:94690093:94690094:+_ENSMUSG00000040785_ENSMUST00000117648|mus_hu|mus_mus_mus_hu_True|18_38 (ssRNA)
RNA: GGGAGUUCUACAGUCCGACGAUCGGGCUGGGAUGACGGACACACAGCCUCGAUUCCAGGGGGAAAAAGUCUUAGUCGAUACUAAUUAAAAAGUGUUUUUAUAAUUGGAAAAUCAGAUGUAGAUUAAAAAAGAUGAAAAGCAAACAACAGAGGAUUGAGCAUCA
B14: chr17:6086338:6086339:+_ENSMUSG00000034345_ENSMUST00000039487|mus_mus|motif|central (ssRNA)
RNA: GGGAGUUCUACAGUCCGACGAUCUGACUGAAAUAUAAAAUCCAGUAGUGCUCCAAUACAGCUAGAGUGUCCAUAAAAAUCGGUCUUCUACUUAAUUCUUAGUAUCAGGUGUGUAAGUAACAAUCCACUGGAAAGUUUACAUUACAACAGAGGAUUGAGCAUCA

These binders were tested against T1, UNK ZnF1-3 (assay: nsRBNS (natural sequence RNA bind-n-seq); RBNS binding buffer (assumed for nsRBNS): 25 mM Tris pH 7.5, 150 mM KCl, 3 mM MgCl2, 0.01% Triton X-100, 500 ug/ml BSA, 20 U/ml SUPERase-In, 4 C; UNK is unkempt and MSI1 is Musashi-1; names of the RNAs are library labels; protein concentration not given here; high values mean tight binding).

Binder | binding signal [enrichment R]
B1 | 2.32
B2 | 0.896
B3 | 1.13
B4 | 0.848
B5 | 0.938
B6 | 1.36
B7 | 5.49
B8 | 3.5
B9 | 0.836
B10 | 0.999
B11 | 4.09
B12 | 1.12
B13 | 3.69
B14 | 0.812
